Results on 20 compounds are retold here after PubChem BioAssay (EPA / NIEHS).

For orientation: AC50 means the concentration at which the activity in the assay is half-maximal.

Records with an inconclusive call do not appear. The source made the active and inactive calls. Rule for the calls: active = hit-call score of the fitted dose curve at least 0.9, where 1 is the maximum; inconclusive = response in the unintended direction; inactive = score below 0.9.

The target of assay [1] is human Mitogen-Activated Protein Kinase 1 (MAPK 1), MAPK1 (gene 5594) (UniProt P28482). In words: NVS_ENZ_hMAPK1: NovaScreen (NVS) Enzymatic Assay for human Mitogen-Activated Protein Kinase 1 (MAPK 1) (AID 2283175). The essentials:
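Cell-free recombinant human MAPK1 enzymatic assay, fluorescence/electrophoretic mobility shift read at 1 h; loss of signal vs DMSO. Primary screen in duplicate at 25 uM; actives (e.g. ≥30% inhibition) run as concentration-response up to 50 uM.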

The target of assay [2] is Mitogen-activated protein kinase 3 (Homo sapiens) (UniProt P27361). Nature of the assay: NVS_ENZ_hMAPK3: NovaScreen (NVS) Enzymatic Assay for human Mitogen-Activated Protein Kinase 3 (MAPK 3) (AID 2283177). Summed up:
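Chemicals were first tested in duplicate at 25 uM, with hits re-run as concentration series (max 50 uM). Recombinant enzyme activity, measured 1 h post-dose in a cell-free format, was read by fluorescence/mobility shift relative to DMSO.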

The target of assay [3] is human MAP Kinase-Activated Protein Kinase 2 (MAPKAPK2), MAPKAPK2 (gene 9261) (UniProt P49137). In words: NVS_ENZ_hMAPKAPK2: NovaScreen (NVS) Enzymatic Assay for human MAP Kinase-Activated Protein Kinase 2 (MAPKAPK2) (AID 2283178). How it is done: (§1) NVS_ENZ_hMAPKAPK2 is a biochemical, single-readout assay that uses extracted gene-proteins in a cell-free assay. Measurements were taken 1 hour after chemical dosing in a 384-well plate.NVS_ENZ_hMAPKAPK2 is one of one assay component(s) measured or calculated from the NVS_ENZ_hMAPKAPK2 assay. It is designed to make measurements of enzyme activity, a form of enzyme reporter, as detected with fluorescence intensity signals by Fluorescence and electrophoretic mobility shift technology.Data from the assay component NVS_ENZ_hMAPKAPK2 was analyzed into 1 assay endpoint. This assay endpoint, NVS_ENZ_hMAPKAPK2, was analyzed in the positive analysis fitting direction relative to DMSO as the negative control and baseline of activity. Using a type of enzyme reporter, loss-of-signal activity can be used to understand changes in the enzymatic activity as they relate to the gene MAPKAPK2. Furthermore, this assay endpoint can be referred to as a primary readout, because this assay has produced multiple assay endpoints where this one serves a enzymatic activity function. To generalize the intended target to other relatable targets, this assay endpoint is annotated to the kinase intended target family, where the subfamily is serine/threonine kinase.
human MAP Kinase-Activated Protein Kinase 2 (MAPKAPK2), MAPKAPK2 (gene 9261), sequence (P49137 whole entry, looked up): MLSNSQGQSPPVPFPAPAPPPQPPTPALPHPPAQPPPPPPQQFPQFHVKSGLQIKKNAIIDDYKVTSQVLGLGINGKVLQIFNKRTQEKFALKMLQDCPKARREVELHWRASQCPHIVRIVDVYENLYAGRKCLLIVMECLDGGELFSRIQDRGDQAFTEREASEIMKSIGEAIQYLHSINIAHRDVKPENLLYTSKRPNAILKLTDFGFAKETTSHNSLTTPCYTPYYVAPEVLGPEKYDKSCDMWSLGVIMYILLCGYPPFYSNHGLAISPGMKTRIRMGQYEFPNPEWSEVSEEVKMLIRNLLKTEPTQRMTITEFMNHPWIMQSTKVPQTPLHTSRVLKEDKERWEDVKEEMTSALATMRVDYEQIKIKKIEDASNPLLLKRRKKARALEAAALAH
(§2) Binding assays used specific radioligands (tritiated, iodinated) with non-radioactive competitive displacement ligands in agonist or antagonist protocols (as indicated) and various reference compounds and inhibitors to titrate specific binding to receptors and transporters. Most enzyme assays (CYPs, kinases, phosphatases, proteases, HDACs) used recombinant protein and specific substrates (fluorescence mostly, some colorimetric and radioactive) and inhibitors, followed by a biochemical separation of substrate and product. All assays for the biochemical HTS were initially run in duplicate at a single concentration (10 uM for CYP450 assays and 25 uM for all others). Assay-chemical combinations meeting a pre-defined threshold (e.g., 30% inhibition and other criteria defined below) were then run in singleton concentration-response format with maximum concentration of 20 uM for CYPs and 50 uM for all others. Each assay was run with positive and negative controls, and concurrent controls on every plate. The follow-up (secondary) screen tested active chemical-pairs in concentration series, as well as a few additional assays not tested in the primary screen, some selected negative inactives, and several cases re-run in the concentration series for confirmatory purposes.

In assay [4] the target is human Matrix Metalloproteinase-7 (MMP7), MMP7 (gene 4316) (UniProt P09237). Nature of the assay: NVS_ENZ_hMMP7: NovaScreen (NVS) Enzymatic Assay for human Matrix Metalloproteinase-7 (MMP7) (AID 2283183). How it is done: NVS_ENZ_hMMP7 is a biochemical, single-readout assay that uses extracted gene-proteins in a cell-free assay. Measurements were taken 1 hour after chemical dosing in a 96-well plate.NVS_ENZ_hMMP7 is one of one assay component(s) measured or calculated from the NVS_ENZ_hMMP7 assay. It is designed to make measurements of enzyme activity, a form of enzyme reporter, as detected with fluorescence intensity signals by Fluorescence technology.Data from the assay component NVS_ENZ_hMMP7 was analyzed into 1 assay endpoint. This assay endpoint, NVS_ENZ_hMMP7, was analyzed in the positive analysis fitting direction relative to DMSO as the negative control and baseline of activity. Using a type of enzyme reporter, loss-of-signal activity can be used to understand changes in the enzymatic activity as they relate to the gene MMP7. Furthermore, this assay endpoint can be referred to as a primary readout, because this assay has produced multiple assay endpoints where this one serves a enzymatic activity function. To generalize the intended target to other relatable targets, this assay endpoint is annotated to the protease intended target family, where the subfamily is matrix metalloproteinase.
human Matrix Metalloproteinase-7 (MMP7), MMP7 (gene 4316), sequence (P09237 whole entry, looked up): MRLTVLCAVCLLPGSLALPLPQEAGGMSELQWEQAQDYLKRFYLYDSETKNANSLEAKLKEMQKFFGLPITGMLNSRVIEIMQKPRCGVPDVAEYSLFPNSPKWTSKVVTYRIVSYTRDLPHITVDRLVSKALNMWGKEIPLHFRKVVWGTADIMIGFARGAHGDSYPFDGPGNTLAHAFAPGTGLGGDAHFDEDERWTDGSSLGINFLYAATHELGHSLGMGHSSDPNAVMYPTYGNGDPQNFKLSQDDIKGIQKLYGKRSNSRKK
as §2

Assay [5] addresses human MET Proto-Oncogene, Receptor Tyrosine Kinase (MET), MET (gene 4233) (UniProt P08581). Nature of the assay: NVS_ENZ_hMet: NovaScreen (NVS) Enzymatic Assay for human MET Proto-Oncogene, Receptor Tyrosine Kinase (MET) (AID 2283180). The essentials:
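Hits from a 25 uM duplicate screen were retested in concentration series up to 50 uM. Enzyme activity was measured by fluorescence after electrophoretic separation of product from substrate, 1 h after compound addition, relative to DMSO.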

Assay [6] has as its target human Matrix Metalloproteinase-1 (MMP1), MMP1 (gene 4312) (UniProt P03956). In words: NVS_ENZ_hMMP1: NovaScreen (NVS) Enzymatic Assay for human Matrix Metalloproteinase-1 (MMP1) (AID 2283181). The essentials:
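Cell-free fluorescent substrate assay of human MMP1, read after 1 h. A single 25 uM duplicate screen was followed by concentration series to a maximum of 50 uM for actives meeting threshold; inhibition analysed against DMSO baseline.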

Assay [7] deals with human Matrix Metalloproteinase-3 (MMP3), MMP3 (gene 4314) (UniProt P08254). Nature of the assay: NVS_ENZ_hMMP3: NovaScreen (NVS) Enzymatic Assay for human Matrix Metalloproteinase-3 (MMP3) (AID 2283185). Summed up: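 Fluorescent substrate turnover by recombinant MMP3 read after 1 h, signal loss scored against DMSO. Compounds first run in duplicate at 25 uM single dose, then actives confirmed by concentration series.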
human Matrix Metalloproteinase-3 (MMP3), MMP3 (gene 4314), sequence (P08254 whole entry, looked up): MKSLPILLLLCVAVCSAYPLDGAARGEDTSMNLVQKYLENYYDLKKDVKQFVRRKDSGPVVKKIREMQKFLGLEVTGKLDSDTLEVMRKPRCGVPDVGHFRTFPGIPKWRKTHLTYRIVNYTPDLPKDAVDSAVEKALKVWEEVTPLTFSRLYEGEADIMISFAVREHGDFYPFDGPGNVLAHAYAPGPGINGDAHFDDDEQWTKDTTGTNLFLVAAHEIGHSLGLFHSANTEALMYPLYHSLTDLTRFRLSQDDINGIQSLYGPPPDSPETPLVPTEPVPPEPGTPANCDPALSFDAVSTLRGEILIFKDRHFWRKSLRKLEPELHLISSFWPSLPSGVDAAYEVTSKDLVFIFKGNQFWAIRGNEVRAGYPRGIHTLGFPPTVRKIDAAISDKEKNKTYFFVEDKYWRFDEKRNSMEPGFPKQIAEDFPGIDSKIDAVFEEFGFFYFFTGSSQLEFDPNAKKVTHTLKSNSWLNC

The target in assay [8] is Collagenase 3 (Homo sapiens) (UniProt P45452). Nature of the assay: NVS_ENZ_hMMP13: NovaScreen (NVS) Enzymatic Assay for human Matrix Metalloproteinase-13 (MMP13) (AID 2283182). Summed up: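 Recombinant MMP13 cleaving fluorescent substrate, cell-free, measured 1 h after dosing. Primary duplicate screen at 25 uM; actives tested in concentration-response up to 50 uM; loss of signal relative to DMSO.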

The target in assay [9] is human Matrix Metalloproteinase-2 (MMP2), MMP2 (gene 4313) (UniProt P08253). In words: NVS_ENZ_hMMP2: NovaScreen (NVS) Enzymatic Assay for human Matrix Metalloproteinase-2 (MMP2) (AID 2283184). The essentials:
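Compounds first screened in duplicate at a single 25 uM, with actives followed up in concentration series. Recombinant human MMP2 cleaves a fluorogenic substrate; fluorescence taken at 1 h, inhibition fitted relative to DMSO.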

Assay [10] has as its target human c-Jun N-terminal Kinases (JNK2), MAPK9 (gene 5601) (UniProt P45984). Nature of the assay: NVS_ENZ_hJNK2: NovaScreen (NVS) Enzymatic Assay for human c-Jun N-terminal Kinases (JNK2) (AID 2283171). The procedure:
as §1, with “NVS_ENZ_hJNK2” for “NVS_ENZ_hMAPKAPK2”, “plate.NVS_ENZ_hJNK2” for “plate.NVS_ENZ_hMAPKAPK2”, “NVS_ENZ_hJNK2,” for “NVS_ENZ_hMAPKAPK2,”, “MAPK9.” for “MAPKAPK2.”
Binding assays used specific radioligands (tritiated, iodinated) with non-radioactive competitive displacement ligands in agonist or antagonist protocols (as indicated) and various reference compounds and inhibitors to titrate specific binding to receptors and transporters. Most enzyme assays (CYPs, kinases, phosphatases, proteases, HDACs) used recombinant protein and specific substrates (fluorescence mostly, some colorimetric and radioactive) and inhibitors, followed by a biochemical separation of substrate and product. All assays for the biochemical HTS were initially run in duplicate at a single concentration (10 uM for CYP450 assays and 25 uM for all others). […]

human MET Proto-Oncogene, Receptor Tyrosine Kinase (MET), MET (gene 4233), sequence (P08581 whole entry, looked up): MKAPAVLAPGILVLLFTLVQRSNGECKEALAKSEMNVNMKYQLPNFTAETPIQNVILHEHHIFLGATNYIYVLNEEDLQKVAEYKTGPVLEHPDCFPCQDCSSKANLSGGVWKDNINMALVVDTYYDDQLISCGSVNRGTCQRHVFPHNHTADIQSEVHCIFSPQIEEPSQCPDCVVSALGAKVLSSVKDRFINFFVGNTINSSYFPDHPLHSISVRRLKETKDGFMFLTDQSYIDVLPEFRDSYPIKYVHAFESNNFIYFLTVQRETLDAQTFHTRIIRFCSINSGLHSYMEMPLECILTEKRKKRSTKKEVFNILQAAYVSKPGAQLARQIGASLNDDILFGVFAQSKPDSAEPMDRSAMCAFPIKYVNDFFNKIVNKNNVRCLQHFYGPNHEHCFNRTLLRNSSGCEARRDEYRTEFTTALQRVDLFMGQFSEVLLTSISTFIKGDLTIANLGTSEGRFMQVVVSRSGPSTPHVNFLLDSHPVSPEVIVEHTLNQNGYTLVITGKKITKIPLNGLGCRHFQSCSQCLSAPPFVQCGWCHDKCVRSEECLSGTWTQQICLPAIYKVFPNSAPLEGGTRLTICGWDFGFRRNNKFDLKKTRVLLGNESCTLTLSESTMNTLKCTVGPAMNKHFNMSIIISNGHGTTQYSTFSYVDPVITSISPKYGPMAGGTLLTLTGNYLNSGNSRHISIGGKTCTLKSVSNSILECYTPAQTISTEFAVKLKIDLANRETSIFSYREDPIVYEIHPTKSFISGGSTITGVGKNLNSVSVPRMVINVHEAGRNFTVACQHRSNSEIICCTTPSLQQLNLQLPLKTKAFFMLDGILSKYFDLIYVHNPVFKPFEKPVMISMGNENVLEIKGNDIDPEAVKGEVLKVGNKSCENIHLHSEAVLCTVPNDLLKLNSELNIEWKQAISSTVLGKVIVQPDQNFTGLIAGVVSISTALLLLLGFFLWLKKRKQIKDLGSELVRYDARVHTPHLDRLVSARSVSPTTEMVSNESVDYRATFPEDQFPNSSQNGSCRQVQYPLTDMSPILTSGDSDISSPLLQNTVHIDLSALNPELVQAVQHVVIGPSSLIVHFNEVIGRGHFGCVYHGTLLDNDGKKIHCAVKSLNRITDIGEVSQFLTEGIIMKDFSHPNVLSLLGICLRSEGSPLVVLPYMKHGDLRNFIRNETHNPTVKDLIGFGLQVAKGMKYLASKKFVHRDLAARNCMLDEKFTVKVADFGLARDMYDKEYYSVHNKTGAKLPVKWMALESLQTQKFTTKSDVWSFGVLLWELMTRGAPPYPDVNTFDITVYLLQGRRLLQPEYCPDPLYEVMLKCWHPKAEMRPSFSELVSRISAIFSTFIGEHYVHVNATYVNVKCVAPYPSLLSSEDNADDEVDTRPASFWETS
human c-Jun N-terminal Kinases (JNK2), MAPK9 (gene 5601), sequence (P45984 whole entry, looked up): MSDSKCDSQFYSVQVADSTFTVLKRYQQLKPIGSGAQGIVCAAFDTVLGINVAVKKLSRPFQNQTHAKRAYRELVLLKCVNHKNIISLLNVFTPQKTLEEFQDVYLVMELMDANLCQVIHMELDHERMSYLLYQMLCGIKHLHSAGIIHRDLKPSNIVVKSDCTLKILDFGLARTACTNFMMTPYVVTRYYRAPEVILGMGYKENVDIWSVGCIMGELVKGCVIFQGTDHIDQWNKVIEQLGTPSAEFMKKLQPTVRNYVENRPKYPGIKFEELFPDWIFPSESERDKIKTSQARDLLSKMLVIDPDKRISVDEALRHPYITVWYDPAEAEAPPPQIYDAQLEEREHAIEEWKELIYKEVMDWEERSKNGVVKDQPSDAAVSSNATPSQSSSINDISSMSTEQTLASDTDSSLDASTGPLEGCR
human Matrix Metalloproteinase-1 (MMP1), MMP1 (gene 4312), sequence (P03956 whole entry, looked up): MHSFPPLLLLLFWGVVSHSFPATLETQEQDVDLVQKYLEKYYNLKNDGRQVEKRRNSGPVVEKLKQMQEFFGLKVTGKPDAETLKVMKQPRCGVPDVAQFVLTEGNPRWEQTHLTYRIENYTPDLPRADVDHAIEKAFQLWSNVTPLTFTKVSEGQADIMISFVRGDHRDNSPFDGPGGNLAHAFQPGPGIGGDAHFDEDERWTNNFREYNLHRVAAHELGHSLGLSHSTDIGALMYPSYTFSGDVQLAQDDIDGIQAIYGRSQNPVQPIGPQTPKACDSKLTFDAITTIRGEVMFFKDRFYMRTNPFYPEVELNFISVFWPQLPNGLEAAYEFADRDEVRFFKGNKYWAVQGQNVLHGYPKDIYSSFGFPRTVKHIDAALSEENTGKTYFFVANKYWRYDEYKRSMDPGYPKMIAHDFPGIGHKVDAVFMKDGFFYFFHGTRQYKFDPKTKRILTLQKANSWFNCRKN
Mitogen-activated protein kinase 3 (Homo sapiens), sequence (P27361 whole entry, looked up): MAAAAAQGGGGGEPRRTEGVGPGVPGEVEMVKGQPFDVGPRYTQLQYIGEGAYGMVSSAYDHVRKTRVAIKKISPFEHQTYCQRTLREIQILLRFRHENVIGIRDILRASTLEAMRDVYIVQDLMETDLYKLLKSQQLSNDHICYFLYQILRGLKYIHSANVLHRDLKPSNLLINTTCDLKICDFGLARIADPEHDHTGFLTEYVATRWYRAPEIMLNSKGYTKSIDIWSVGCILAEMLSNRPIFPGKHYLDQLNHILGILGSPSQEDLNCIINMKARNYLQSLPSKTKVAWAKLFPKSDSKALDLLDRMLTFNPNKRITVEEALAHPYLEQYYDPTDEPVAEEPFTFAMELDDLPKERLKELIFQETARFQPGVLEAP
human Mitogen-Activated Protein Kinase 1 (MAPK 1), MAPK1 (gene 5594), sequence (P28482 whole entry, looked up): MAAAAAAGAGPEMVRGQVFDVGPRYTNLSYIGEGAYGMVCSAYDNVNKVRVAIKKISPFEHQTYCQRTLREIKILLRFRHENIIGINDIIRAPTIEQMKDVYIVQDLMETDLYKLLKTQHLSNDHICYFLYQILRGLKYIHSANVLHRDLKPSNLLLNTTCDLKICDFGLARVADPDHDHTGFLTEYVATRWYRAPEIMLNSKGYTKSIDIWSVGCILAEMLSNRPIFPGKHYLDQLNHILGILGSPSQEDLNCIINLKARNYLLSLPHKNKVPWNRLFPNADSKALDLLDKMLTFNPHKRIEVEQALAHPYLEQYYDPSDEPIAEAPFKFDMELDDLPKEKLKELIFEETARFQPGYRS
human Matrix Metalloproteinase-2 (MMP2), MMP2 (gene 4313), sequence (P08253 whole entry, looked up): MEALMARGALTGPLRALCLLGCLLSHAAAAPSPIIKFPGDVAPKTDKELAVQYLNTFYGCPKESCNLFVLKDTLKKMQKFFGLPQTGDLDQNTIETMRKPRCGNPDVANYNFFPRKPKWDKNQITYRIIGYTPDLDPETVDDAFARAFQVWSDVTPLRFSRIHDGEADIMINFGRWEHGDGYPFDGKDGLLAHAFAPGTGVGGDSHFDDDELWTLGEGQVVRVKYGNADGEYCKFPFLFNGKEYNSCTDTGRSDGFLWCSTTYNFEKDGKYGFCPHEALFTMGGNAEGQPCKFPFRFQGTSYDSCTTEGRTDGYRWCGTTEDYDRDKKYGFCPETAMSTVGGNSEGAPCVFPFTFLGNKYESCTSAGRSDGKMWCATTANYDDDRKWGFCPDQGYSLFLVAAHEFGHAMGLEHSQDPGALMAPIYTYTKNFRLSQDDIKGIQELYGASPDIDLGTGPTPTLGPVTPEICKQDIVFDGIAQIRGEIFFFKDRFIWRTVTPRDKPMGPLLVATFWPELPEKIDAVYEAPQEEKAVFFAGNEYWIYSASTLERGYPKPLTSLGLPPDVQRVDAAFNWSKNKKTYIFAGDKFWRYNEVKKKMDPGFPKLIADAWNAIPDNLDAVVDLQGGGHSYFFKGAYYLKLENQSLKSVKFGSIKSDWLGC

In the case of `O=S(=O)(O)C(F)(F)C(F)(F)C(F)(F)C(F)(F)C(F)(F)C(F)(F)F`, the call in assay [1], in [2], in assay [3] and in assay [4] was inactive.
For `Cc1ccccc1[N+](=O)[O-]`, the compound was called inactive in assay [5].
Same read-out and setting: then `O=C(O)C(F)(F)C(F)(F)C(F)(F)C(F)(F)C(F)(F)C(F)(F)C(F)(F)C(F)(F)F`, with “inactive”.
As to `CC#Cc1cc(C)nc(Nc2ccccc2)n1`, in assay [2], the result was inactive.
`O=C(O)C(F)(F)C(F)(F)C(F)(F)C(F)(F)C(F)(F)C(F)(F)C(F)(F)C(F)(F)C(F)(F)F`: in assay [6], the outcome was inactive. Also, the AC50 in assay [7] was 12.5 µM (active).
Turning to `Oc1ccc(C(c2ccc(O)cc2)(C(F)(F)F)C(F)(F)F)cc1`, in assay [6], the AC50 is 5.26 µM (active). The result in assay [4] was inactive.
`CCCCCCCCCC[N+](C)(C)CCCCCCCCCC`: the call in [6] and in assay [8] was inactive.
Take `O=NN(c1ccccc1)c1ccccc1`: the call in assay [6] and in assay [9] was inactive.
As to `O=C(O)C(F)(F)C(F)(F)C(F)(F)C(F)(F)C(F)(F)F`, the call in [10] and in [4] was inactive.
Turning to `CC(C)C(=O)OCC(C)(C)C(OC(=O)C(C)C)C(C)C` (centres undefined), the result in assay [10], in assay [2], in assay [3] and in assay [9] was inactive.
Turning to `CC(C)(c1ccccc1)c1ccc(O)cc1`, in [6], the AC50 was 10.5 µM (active).
Take `CCNc1nc(NC(C)C)nc(SC)n1`: in assay [1], the result was inactive.
Turning to `CO/C=C(/C(=O)OC)c1ccccc1COc1cccc(C(F)(F)F)n1`, in assay [7], the result was inactive.
In the case of `ClC1=C(Cl)[C@]2(Cl)[C@@H]3[C@@H](Cl)[C@H]4O[C@H]4[C@@H]3C1(Cl)C2(Cl)Cl`, in assay [2], the compound was classed as inactive.
Regarding `O=C(N[C@H]1CN2CCC1CC2)c1cc2ccoc2cn1`, the call in assay [4] was inactive.
Regarding `Cc1cccc([N+](=O)[O-])c1`, in assay [2], the compound was called inactive.
For `CCOCCOC(C)=O`, the compound was called inactive in [3].
Turning to `CC1=C2C[C@H]3[C@@H](CC=C4C[C@@H](O)CC[C@@]43C)[C@@H]2CC[C@]12O[C@@H]1C[C@H](C)CN[C@H]1[C@H]2C`, the call in [10], in assay [2], in assay [3] and in assay [5] was inactive.
`Cc1cccc(C)c1N`: the outcome in [2] was inactive.
With `Cc1ccc(O)c(C)c1`, in assay [5], the result was inactive.
